Values joined by “and” are separate entries in the source; they are usually repeats but may differ in a detail not shown here. Equal values may be shown once. The panel holds about 83,000 compounds, 20% with a hit somewhere; the sample as a whole holds those more often.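 48-hour exposure, single concentration, 96-well plates; percent growth endpoint where 0 means no net growth. Active: below 10.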 Values without a mark were called inactive. Active and inactive are the calls of the source.

The subject of the assay is NCI-H460 lung. Kind of assay: NCI-60 one-dose screen, 48 h (100 = growth as untreated, 0 = no growth, -100 = all killed). The following applies: 10 µM unless noted.
In the case of `CCCn1c(NC(=O)c2cccc(C(N)=O)c2)nc2ccc(CN3CCCCC3)cc21`, the growth was 81.9%.
As for `Fc1ccc(Nc2nnc(-c3c[nH]c4ccccc34)o2)cc1`, the growth is 91.9%.
With `CC1=C(C(=O)OC(C)C)C(c2ccc(O)cc2)NC(=O)N1` (stereo not drawn) the figure was 117%.
Next, `COc1ccc(NC(=O)Cn2c(/C=C/c3ccc([N+](=O)[O-])cc3)nc3ccccc3c2=O)cc1`: 42.3%; `O=C(c1ccc(O)cc1)C1[C@H](c2ccc(Cl)cc2)[C@@H](c2ccccc2)NC12C(=O)Nc1ccccc12` (stereo partly drawn): -20.5% (active).
Next, `O=c1ccc(Cn2c(C(F)(F)F)cc3c(Cl)ncnc32)c[nH]1`: 32.5%.
`O=C(CSc1nc2c(c(=O)[nH]1)CCCC2)Nc1ccccc1C(=O)O`: the growth is 120%.
With `COc1ccc2[nH]c(O)c(N=Nc3nc(-c4ccc(C#N)cc4)cs3)c2c1` the figure was 29.2%; with `COc1ccc(-c2nc3ccc(-c4nnc(SCC(=O)Nc5ccc(/C(C)=N\O)cc5)o4)cc3[nH]2)cc1`, 59.1%; with `Cc1ccc(C2CC(c3ccc(NC(=O)Nc4ccccc4)cc3)=NN2c2ccc(S(C)(=O)=O)cc2)cc1` (stereo not drawn), -5.89% (active).
With `CN1CCN(C(=O)Oc2cc3c(c4ccccc24)[C@H](CCl)CN3C(=O)c2cc3cc(OCCCN4CCC4)ccc3[nH]2)[C@H]2CSSC[C@H]21` the figure was 0.951% (active); with `Cc1ccc(N=Nc2c(N)nn3c(-c4cc5ccccc5oc4=O)ccnc23)cc1`, 50%; with `C[C@@H]1[C@H]2C[C@@H](C[C@H]1NCc1nc3ccccc3n1C1CCCCCC1)C2(C)C`, 56.3%.
Next, `Cc1ccc(C(=O)Nc2cc(-n3ccnc3)cc(C(F)(F)F)c2)cc1-n1cc(-c2cnc3cccnn23)nn1`: 97%; `CCC(=O)c1c2c(c3ccc4c5ccccc5ccc4n13)C(=O)c1ccccc1C2=O`: 6.66% (active); `N#Cc1c(NC(=O)N2CCOCC2)n(-c2ccc(OC(F)(F)F)cc2)c2cc(F)ccc12`: 94.5%.
`CC(=O)Nc1cccc(-n2c(COc3ccc(Br)cc3)nc3ccccc32)c1`: the growth is 105% and 107%.
With `COc1ccc(-c2cc(C(=O)OCc3ccc(Br)cc3)nn2-c2ccc(S(C)(=O)=O)cc2)cc1OC` the figure was 91.1%; with `Cc1nc(N)ncc1-c1ccc2ncnc(N3CCc4cc(F)c(Cl)cc43)c2c1`, 76.7%; with `COc1ccc(C(=O)NNC(=O)CSc2nc3sc4c(c3c(=O)n2-c2ccc(Cl)cc2)CCCC4)cc1`, 87.2%.
Next, `Cn1cc(-c2cc3nc(-c4cn(C)c5ncccc45)cc(N)n3n2)c2cc(F)ccc21`: 37.6%; `COc1ccc2[nH]c(=O)c(CSc3ccccc3Nc3nccc(-c4ccc(C(F)(F)F)cc4)n3)cc2c1`: 17.4%; `N#CC1=C(c2cccs2)Nc2c(c(-c3ccccc3)nn2-c2ccccc2)C12C(=O)Nc1ccc(Br)cc12` (stereo not drawn): -46.7% (active).
Next, `CCN1CCN(Cc2ccc(C(=O)Nc3cccc(Nc4ccc5c(OC)cccc5n4)c3)cc2C(F)(F)F)CC1`: -69% (active); `O=C(Nc1ccc(S(=O)(=O)N2CCCCC2)cc1)C(Cl)Cl`: 108%.
As to `O=[N+]([O-])c1cccc(-c2nnc3c(/C=C/c4ccc(F)cc4)nc4ccccc4n23)c1`, the growth was 90.3%.
With `COc1ccc(/C=C/C(=O)c2ccc(OC)c(S(N)(=O)=O)c2)c(C(F)(F)F)c1` the figure was 4.78% (active); with `COc1ccc2[nH]cc(-c3cc4nc(-c5cn(C)c6ncc(Br)cc56)cc(N)n4n3)c2c1`, -51.3% (active).
Next, `N#CC1=C(c2cccs2)Nc2c(c(-c3ccccc3)nn2-c2ccccc2)C12C(=O)Nc1ccc(Cl)cc12` (stereo not drawn): 6.17% (active); `Oc1ccc(F)c(Nc2nc(SCCN3CCOCC3)nc3c2cnn3CC(Cl)c2ccc(Br)cc2)c1` (stereo not drawn): 3.31% (active); `O=C(NNC(=S)NCCc1ccccc1)c1ccc(OCc2nc3ccc(Cl)cc3[nH]2)cc1`: 82.3%.
With `COc1c(B(O)O)cc(F)cc1-c1nc2c(F)cc3[nH]ncc3c2c2c1CCCC2` the figure was 2.44% (active); with `C[C@H]1[C@@H](CC(=O)N[C@@H](Cc2coc3ccccc23)B(O)O)O[C@@H]2OC3(C)CC[C@H]4[C@H](C)CC[C@@H]1[C@@]24O3`, 17%.
As to `C#CCN(C)CCCOc1ccc(N(C)C(=O)c2cc(C(C)C)c(O)cc2O)cc1Cl`, the growth was -13.3% (active).
In the case of `O=C(NN1C(=O)/C(=C/C=C/c2ccc([N+](=O)[O-])o2)SC1=S)c1ccc([N+](=O)[O-])cc1`, the growth was -48.9% (active).
In the case of `O=C(Nc1ccc(-c2ccc3c(c2)NC(=O)/C3=C\c2ccc[nH]2)cc1)Nc1ccc(Cl)c(Cl)c1`, the growth is 17.4%.
Next, `O=C1Nc2ccc(F)cc2/C1=C/C(=O)c1cc2ccccc2oc1=O`: 104%.
For `Cc1cnc2ccc(Oc3ccccc3-c3ccccc3)nn12`, the growth was 118%.

(Values after PubChem BioAssay (NCI).)
